A selection: hits, their analogues and other compounds. The true share with any hit is near 1.6%.
KCNQ2 enhance: enhances the rat KCNQ2 potassium channel. CHO-K1 KCNQ2, FluxOR thallium flux fluorescence; stronger effect = higher value. B-score at 10 µM. AID 2239. O88943. 0.54% of 310,000 active;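 active = fluorescence ratio B-score at least 3 SD of library B-scores, with initial fluorescence B-score within 3 of them, cut at about 5.3 in these data; same plate scores as AID 2156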;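 also: B-score of peak minus minimum over baseline fluorescence ratio after K+ and Tl+ stimulus; positive B-score means potentiation of KCNQ2 with more thallium influx and brighter signal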
KCNQ2 block: blocks the rat KCNQ2 potassium channel. O88943. B-score at 10 µM. CHO-K1 KCNQ2, FluxOR thallium flux, 20 min; stronger effect = lower value. AID 2156. 1.1% of 310,000 active;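 active = fluorescence ratio B-score at most minus 3 library SDs, with starting brightness B-score within 2 library SDs, cut at about -5.5 in these data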
* marks the source's active call; other numbers are inactive results; i = inactive; . = not tested or not shown.

SMILES | KCNQ2 enhance | KCNQ2 block
CCOC(=O)C1CCN(C(=O)c2ccc(OCC(=O)Nc3cccc(C(F)(F)F)c3)cc2)CC1 | -6.49 | -6.49*
Cc1ccc(CNC(=S)NC2CCC(C(C)(C)C)CC2)cc1 (centres undefined) | -6.86 | -6.86*
CCN(CC(=O)Nc1ccc(OC)cc1)C(=O)c1oc2c(Cl)cccc2c1C | 0.26 | i
Cc1ccccc1NC(=O)c1cccc2c1C(=O)N(C1CCCCC1)C2 | . | i
CN(C)S(=O)(=O)c1cccc(NC(=O)c2ccc(OC(F)(F)F)cc2)c1 | 2.49 | i
O=C(N=C1N=C2C=CC(Br)=CN2Cc2ccccc21)c1ccc([N+](=O)[O-])cc1[N+](=O)[O-] | 0.16 | i
O=C(CCNC(=O)c1ccco1)Nc1ccc(Cl)c(C(F)(F)F)c1 | 1.36 | i
COc1cccc(-n2c(SCC(=O)Nc3sc4c(c3C(N)=O)CCC4)nc3ccccc3c2=O)c1 | -6.09 | -6.09*
Cc1ccc(-c2csc(NC(=S)NC(=O)c3ccco3)n2)cc1 | 10.7* | i
O=C1C2C(c3ccccc3)CC=CC2[C@H](c2ccc(C(F)(F)F)cc2)N1Cc1ccccc1 (some centres undefined) | -7.77 | -7.77*
COc1cc(CCCN2C(=S)NC[C@@H]2c2ccccc2)cc(OC)c1OC | 2.26 | i
COc1ccc(Cl)cc1C(=O)Nn1c(-c2cccs2)nc2ccccc2c1=O | 0.19 | i
COc1ccc(/C=N/NC(=O)c2cc3c(ccc4ccccc43)o2)cc1OC | 0.7 | i
Cc1cccc(NC(=S)NNC(=O)c2cc3c(s2)CCC(C)C3)c1C (centres undefined) | 8.53* | i
Cc1ccc(NC(=O)C(C)OC(=O)Cn2[nH]c(=O)c3ccccc3c2=O)cc1 (centres undefined) | . | i
O=S(=O)(c1cc(F)ccc1F)N1CCC2(CC1)OCCO2 | . | i
N/C(=N\OC(=O)CCC1CCCC1)c1ccc([N+](=O)[O-])cc1 | 0.44 | i
CS(=O)(=O)N(CC(=O)NCc1ccccc1)Cc1ccc(Cl)cc1 | . | i
Cc1cc(C)n(/N=C/c2ccccc2O)c(=O)c1 | . | i
CCOC(=O)c1ccc(NC(=O)COc2ccccc2CNCCc2ccccc2)cc1 | -6.77 | -6.77*
COC(=O)c1ccc(C(=O)NN)cc1 | . | i
CCOC(=O)C1(CCc2ccccc2)CCN(Cc2ccc(C(=O)OC)cc2)CC1 | -5.65 | -5.65*
O=C(/C=C/c1cn(-c2ccccc2)nc1-c1cccc(Cl)c1)N1CCN(c2ccccn2)CC1 | -5.68 | -5.68*
Oc1ccc(Nc2nc(-c3ccc4ccccc4c3)cs2)cc1 | . | i
Cc1ccc(C)c(N2CCN(C(=O)CCC(=O)Nc3nnc(C(F)(F)F)s3)CC2)c1 | 1.49 | i
SMILES | KCNQ2 enhance | KCNQ2 block
Cc1cccc(C2(c3cccc(C)c3)CC2C(=O)Nc2ccc([N+](=O)[O-])cc2O)c1 (centres undefined) | . | i
O=C(CSc1nnc(CCc2ccccc2)n1-c1ccc(Cl)cc1)NCc1ccccc1 | -7.4 | -7.4*
O=C(CSC1=NS(=O)(=O)c2cc(F)ccc2N1)NCc1ccccc1 | . | i
Cc1ccc(OCC(=O)N(c2ccccn2)C2CCCCC2)c(C)c1 | -6.39 | -6.39*
Cc1nn2c(SCC(=O)c3cccs3)cc(C(C)(C)C)nc2c1-c1ccccc1 | 19.6* | i
CCOC(=O)c1ccc(NC(=O)C2CC3CCC2C3)cc1 (centres undefined) | 1.3 | i
COc1ccc(-c2noc(-c3ccccc3-c3ccccc3)n2)cc1 | -6.56 | -6.56*
C=CCSc1nnc(NC(=O)c2nc(SCC)ncc2Cl)s1 | 2.39 | i
COc1ccccc1OCC(=O)Nc1cccc(N(C)S(C)(=O)=O)c1 | . | i
COc1ccc2[nH]c(C(=O)O)c(CCNC(=O)/C=C/c3ccc(O)c(OC)c3)c2c1 | 0.04 | i
CC(NC(=O)C1CC1)c1ccc(-c2ccccc2)cc1 (centres undefined) | 0.04 | i
Cc1ccc(SCC(=O)OC(C)C(=O)NCc2ccccc2)cc1 (centres undefined) | . | i
FC(F)(F)c1cc(-c2ccccc2)nc2nc(N3CCOCC3)sc12 | 0.68 | i
CCC1Oc2ccc(C)cc2N(Cc2cccc(C)c2)C1=O (centres undefined) | -5.89 | -5.89*
CCOC(=O)N/N=C\c1ccc([N+](=O)[O-])o1 | . | i
COc1ccc(Nc2nc(NCCN3CCOCC3)nc(Nc3ccc(OC)cc3)n2)cc1 | 0.55 | i
O=C(NCc1csc2ccc(Cl)cc12)Nc1ccccc1 | . | i
CC1(C)CC(=O)C(C(C#Cc2ccccc2)C2=C(O)CC(C)(C)CC2=O)=C(O)C1 | -5.66 | -5.66*
CC(C)CC(C)NC(=O)c1ccc(C(F)(F)F)cc1 (centres undefined) | 2.21 | i
CCOc1ccc(/C=C2\C(=O)c3ccccc3OC2c2ccccc2)cc1 (centres undefined) | -6.2 | -6.2*

Bioassay records deposited in PubChem BioAssay by Johns Hopkins Ion Channel Center.
